An excerpt weighted towards active compounds, which were near 1.9% of everything screened.
PG9 binder: small molecules binding HIV-1 gp120 antibody PG9. TR-FRET gp120-PG9 antibody binding. inhibition, % at 6.7 µM. 360,000 tested, 0.43% active; in the data active = inhibition above about 8.5%
aDG glyco act: alpha-DG glycosylation activation; Pro5-aDG cells, alpha-DG glycosylation AlphaScreen (IIH6); 0% Pro5, 100% B10-LARGE cell signal; activation, % at 10 µM; 360,000 tested, 0.22% active; AID 624168;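 active = activation of at least 8% versus controls, or a plate z-score of at least 8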;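 also: Pro5 are CHO cells carrying HIG-tagged alpha-DG that lacks glycosylation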
ZTA DNA inh: counter-screen for EBNA-1 inhibitors: inhibitors of Epstein-Barr virus ZTA; 320,000 tested, 0.15% active; ZTA-DNA binding, fluorescence polarization; inhibition, % at 11 µM; in the data active = inhibition above about 33%
EBNA-1 inh: blocks EBNA-1 binding to DNA; inhibition, % at 14.8 µM; 300,000 tested, 0.34% active; EBNA-1 DNA binding, fluorescence polarization; AID 1950; in the data active = inhibition above about 28%
NR1D1 modulator: modulates human Rev-erb alpha binding to DNA; 370,000 tested, 0.79% active; activity, % at 10 µM; P20393; Rev-erbα–FITC-DNA binding, fluorescence polarization, 90 min;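 active = activity above about 14%, limit read from the data; passing the limit was not always enough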;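 also: 0% = DMSO wells with 35 nM protein and 100% = DMSO wells with 750 nM protein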
Target sequence (P20393 whole entry, looked up): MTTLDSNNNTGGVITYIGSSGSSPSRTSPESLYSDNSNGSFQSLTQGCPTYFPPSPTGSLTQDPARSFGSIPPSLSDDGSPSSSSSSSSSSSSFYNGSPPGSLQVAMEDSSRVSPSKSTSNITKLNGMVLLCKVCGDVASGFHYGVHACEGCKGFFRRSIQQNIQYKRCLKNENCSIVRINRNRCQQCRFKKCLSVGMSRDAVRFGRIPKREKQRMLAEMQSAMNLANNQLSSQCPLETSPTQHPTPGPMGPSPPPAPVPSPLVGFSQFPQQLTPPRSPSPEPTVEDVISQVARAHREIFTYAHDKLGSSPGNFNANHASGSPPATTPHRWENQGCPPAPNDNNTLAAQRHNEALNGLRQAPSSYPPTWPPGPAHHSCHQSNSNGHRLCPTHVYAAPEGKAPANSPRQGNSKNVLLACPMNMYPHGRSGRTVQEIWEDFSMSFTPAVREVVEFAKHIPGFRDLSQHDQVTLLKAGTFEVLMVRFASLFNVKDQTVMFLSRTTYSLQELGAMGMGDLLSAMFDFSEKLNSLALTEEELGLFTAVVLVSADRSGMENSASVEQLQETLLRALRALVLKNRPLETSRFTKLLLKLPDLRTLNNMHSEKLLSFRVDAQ
NCF1 inh: p47phox (human) inhibition | P14598 | p47phox/p22phox peptide binding, fluorescence polarization, 2 h | 220,000 tested, 0.53% active | inhibition, % at 24.7 µM;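 active = inhibition above about 30%, limit read from the data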;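 also: 0% = p47phox with labelled peptide and 100% = labelled peptide alone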
EBNA-1 confirm: EBNA-1 (EBV) inhibition, confirmation. AID 2292. Recombinant EBNA-1 DBD, Cy5-DNA fluorescence polarization. inhibition, % at 14.8 µM. 830 tested, 35% active. shares compounds with EBNA-1 inh;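 active = mean inhibition across replicates above a set limit taken from the earlier primary screen, cut at about 28% in these data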;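 also: plate controls were EBNA-1 protein with DMSO for no effect and wells lacking EBNA-1 for full effect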
ZTA DNA inh trip: counter-screen for EBNA-1 inhibitors: Epstein-Barr virus ZTA inhibitors, triplicate. shares compounds with EBNA-1 inh. Zta-ZRE DNA binding, Cy5 fluorescence polarization. inhibition, % at 11.1 µM. 830 tested, under 10 active;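 active = mean inhibition over triplicates above a set limit taken from the primary EBNA-1 screen, cut at about 37% in these data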;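 also: purified full length Zta protein with Cy5 labeled ZRE DNA probe; 0% = Zta with DMSO and 100% = wells lacking Zta protein; inhibitors lower polarization by freeing the labeled DNA probe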
Starred values were filed as active, the others as inactive; nt = no result given.

SMILES	PG9 binder	aDG glyco act	ZTA DNA inh	EBNA-1 inh	NR1D1 modulator	NCF1 inh	EBNA-1 confirm	ZTA DNA inh trip
COC(=O)CSc1nc2ccc(C)cc2cc1C#N	-1	0	11	8	0	-2	nt	nt
N#Cc1ccc(NC(=O)COC(=O)C2Cc3ccccc3CN2C(=O)c2ccccc2)cc1 (stereo not given)	-1	1	-18	33*	0	-1	6	-1
COc1cc(NC(=S)NC(=O)c2ccc(F)cc2)ccc1NC(=O)c1ccco1	1	0	3	40*	-4	-11	35*	3
COc1cc(NC(=O)N[C@@H](Cc2ccccc2)C(=O)O)cc(OC)c1	-1	0	-4	1	3	-3	nt	nt
Clc1cccc(CNC2CCC23CCCCC3)c1 (stereo not given)	nt	nt	nt	nt	3	nt	nt	nt
COC(=O)[C@H](CC(C)C)N1Cc2nnn(CC3CCCCC3)c2-c2ccccc2S1(=O)=O	nt	nt	nt	nt	-9	nt	nt	nt
COC(=O)C1CN(Cc2cn(Cc3ccc(OC)cc3)nn2)CCS(=O)(=O)N1Cc1ccc(Cl)cc1 (stereo not given)	nt	nt	nt	nt	-4	nt	nt	nt
CCOC(=O)c1c(C)[nH]c(C(=O)COC(=O)CNC(=O)c2ccc(Cl)cc2Cl)c1C	2	0	12	96*	5	-9	26	4
COc1ccc(N2CCN(S(=O)(=O)c3cc4c(cc3C)NC(=O)CO4)CC2)cc1	0	0	15	33*	-4	nt	18	1
COC(=O)c1cccc(S(=O)(=O)N2CCC(NC(=O)Nc3cccc(F)c3)CC2)c1	-1	0	2	36*	-3	-6	61*	-2
CCn1c(SCC(=O)c2ccc(-c3ccccc3)cc2)nnc1-c1ccccc1OC	nt	nt	nt	nt	-1	nt	nt	nt
Cc1cc(C)cc(C(=O)OCCN(C)C2CN(Cc3cn(Cc4ccccc4C(F)(F)F)nn3)S(=O)(=O)C2)c1 (stereo not given)	nt	nt	nt	nt	4	nt	nt	nt
COc1ccc2c(c1)c(CC(=O)Nc1cccc(S(N)(=O)=O)c1)c(C)n2C(=O)c1ccc(Cl)cc1	1	0	-20	37*	0	-31	-3	10
Cc1nc(SCC(=O)NC2CC2)c2c(C)c(C)sc2n1	0	0	2	-3	-6	nt	nt	nt
COc1cc(NC(=S)NC(=O)c2cc(C)cc(C)c2)ccc1NC(=O)c1cccs1	-2	0	9	70*	2	-14	1	2
COc1ccc(NC(=O)CSc2nc3nc(C)cc(C)c3c(=O)[nH]2)cc1	0	0	28	61*	-6	nt	-14	-7
O=C(COc1ccccc1)NCc1ccc(-n2cccc2)cc1	-1	0	-6	92*	-6	-17	42*	16
O=C(CCn1c(=O)oc2ccccc21)Nc1cccc(Cl)c1	0	0	26	36*	4	-5	2	-2
COc1ccc(-n2c(=O)[nH]cc(C(=O)Nc3ccc4c(c3)OCCO4)c2=O)cc1OC	-2	0	10	11	-1	nt	nt	nt
CCN1C(=O)/C(=C2/C=Cc3cc(C)ccc3N2CC)N(C)C1=S	-23	0	-3	29*	-2	-5	-3	-10
Cc1ccc(NC(=O)c2ccc(NS(=O)(=O)c3cccc4cccnc34)cc2)cc1	nt	0	-1	-6	nt	nt	nt	nt
Cc1cc(C(=O)OCC(=O)Nc2nc(-c3ccccc3)cs2)c(C)o1	-1	0	7	34*	2	-10	10	-10
CCCn1c(C)cc(/C=C(\C#N)C(=O)OCC(=O)Nc2cccc(OC)c2)c1C	-4	0	3	67*	-4	-12	0	2
Cc1cccc(OCc2nnc(SCC(=O)Nc3cc(C)on3)n2C)c1	0	0	-4	31*	4	-11	8	14
COc1ccc(S(=O)(=O)N2CCOCC2)cc1NC(=O)c1ccc(Cl)cc1	1	0	-9	44*	5	nt	32*	-7
SMILES	PG9 binder	aDG glyco act	ZTA DNA inh	EBNA-1 inh	NR1D1 modulator	NCF1 inh	EBNA-1 confirm	ZTA DNA inh trip
O=C(COc1ccc2c(c1)OCO2)Nc1ccc2c(c1)oc1ccccc12	-1	3	6	71*	-1	3	11	15
O=C(Cn1c(=O)c2cccn2c2cccnc21)NCCCN1CCN(c2ccccc2)CC1	nt	nt	nt	nt	3	nt	nt	nt
CCNC(=S)N/N=C/c1c(C)nn(-c2cccc(Cl)c2)c1Cl	0	1	12	57*	0	-12	48*	0
NC1=C(Cl)C(=O)c2ccc(S(N)(=O)=O)cc2C1=O	-17	0	nt	nt	-14	nt	nt	nt
O=C(COC(=O)c1ccc(CNS(=O)(=O)c2ccc(F)c(Cl)c2)cc1)NCC1CCCCC1	-1	0	-11	31*	-1	-14	0	-1
O=C(Nc1nnc(CC(c2ccccc2)c2ccccc2)s1)c1ccco1	5	0	-13	37*	2	-17	18	5
O=C(C1CCN(c2ncnc3c2sc2cccc(F)c23)CC1)N1CCN(Cc2ccc(F)cc2)CC1	nt	nt	nt	nt	11	nt	nt	nt
O=[N+]([O-])c1cccc(-c2cc3cccc[n+]3cc2-c2cccc([N+](=O)[O-])c2)c1	-3	0	10	9	-3	5	nt	nt
CCOCCCn1c(SCC(=O)NCc2ccco2)nc2c(sc3ccccc32)c1=O	-4	0	9	30*	0	-7	0	2
C/C(N)=C(/C#N)C(=O)CSc1nc2ccc(C)cc2[nH]1	-4	0	5	0	-4	-8	nt	nt
Nc1nnnn1/N=C/c1ccccc1OCc1ccccc1	-2	0	9	29*	1	-4	14	-8
Cc1cc(C)c2nc(NC(=O)c3ccco3)sc2c1	-1	-1	-5	-6	2	nt	nt	nt
COc1ccc(C(=O)NNC(=O)CSc2nnc(COc3ccc4ccccc4c3)n2C)cc1	-2	0	-1	82*	1	-12	36*	1
CCc1cc2c(=O)nc3n(c2s1)Cc1ccccc1/C3=C(/O)c1ccc(F)cc1	1	0	-8	-5	-1	-20	nt	nt
CCOc1ccc(C2C=C(c3ccc(C)cc3)Nc3nnnn32)cc1 (stereo not given)	1	0	9	52*	2	-11	2	6
CCOC(=O)c1cnc(SCC(C)C)nc1N	1	0	-18	-1	0	5	nt	nt
